We go through 66 compounds from PubChem BioAssay AID651820 (National Center for Advancing Translational Sciences (NCATS), 2012).

Screen size: about 340,000 compounds; about 12,000 (3.5%) were called active. A call without a number means that no potency is given here. About 18% were inconclusive and are not listed. Calls follow the shape of the dose curve; as a rule, active = well fitted inhibition curve with a large enough effect; inconclusive = small, poorly fitted or top-dose-only effect, or another doubt; inactive = no such curve, though single readings can be large or run the other way. This excerpt belongs to a sample that is enriched for actives.
Potency is read from the fitted curve at half-maximal effect.

This experiment in a line: qHTS Assay for Inhibitors of Hepatitis C Virus (HCV). The following applies: Huh7.5.1 HCVcc-Cre infection, luciferase reporter, 44 h; series mostly up to 41.8 µM. The essentials: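 Reporter virus HCVcc-Cre (~0.5 moi) infects cells exposed to compound; seeding density 1,000 cells/well with 4 h settling beforehand. Luminescence, 15 sec read, taken 44 h post-infection following a 15 min RT substrate incubation.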
For orientation: In qHTS, concentration-response curves come from the screen itself.
In the case of `CCN(CC(=O)Nc1cc(Cl)ccc1C)C(=O)CN1C(=O)NC2(CCCC2)C1=O`, the Potency entry was “inactive”.

Turning to `Cc1ccc(CNC(=O)c2ccc3c(c2)S(=O)(=O)c2ccccc2C3=O)cc1`, the Potency entry was “inactive”.

Regarding `CC(NC(=O)COC(=O)c1ccc2ccccc2n1)c1ccccc1` (stereo unspecified), the Potency result was “inactive”.

For `COc1ccc(NS(=O)(=O)c2ccc(Oc3c(C#N)cccc3C#N)cc2)cc1`, the Potency is 17.8 µM (active).

As to `CCOC(=O)C1(CCOC)CCN(Cc2ccc(C(=O)OC)cc2)CC1`, the Potency entry was “inactive”.

Take `CC(=O)Nc1ccc(Nc2c3ccccc3nc3ccccc23)cc1`: the Potency was 7.08 µM (active).

On to `CC(C)(C)c1nnc2sc(SCC(O)=C(C#N)c3nc4ccccc4[nH]3)nn2c1=O`, for which the Potency entry is “inactive”.

On to `O=C(Nc1cccc2c1CCCC2)c1ccc(F)cc1`, for which the Potency result was “inactive”.

Turning to `OCCCNc1nc(-c2ccccc2)c2cc(Cl)ccc2n1`, the Potency result is “inactive”.

For `Cc1cccc(C(=O)OCC(=O)NC(C)C2CC3CCC2C3)c1O` (stereo unspecified), the Potency entry is “inactive”.

Turning to `O=C(NCc1ccccc1)C1=C[C@@H](c2ccccc2)C[C@@H](OCCCCO)O1`, the Potency entry is “inactive”.

In the case of `CCOC(=O)N1CCN(C(=O)c2ccc3c(c2)N(Cc2ccc(C)cc2)CCS3)CC1`, the Potency was 12.6 µM (active).

In the case of `CCOC(=O)C1CCN(C(=O)c2cccc(S(=O)(=O)N(CC)c3ccccc3)c2)CC1`, the Potency entry is “inactive”.

As for `O=C(NCc1ccccc1Cl)c1ccc2c(=O)n(CC3CCCO3)c(=S)[nH]c2c1` (stereo unspecified), the Potency was 6.31 µM (active).

For the compound `COc1cc2c(cc1CNC[C@H]1O[C@@H](n3cnc(C(N)=O)n3)[C@H](O)[C@@H]1O)OCO2`, the Potency entry is “inactive”.

Consider `COc1ccc(C)cc1NC(=O)CN1c2cccc3cccc(c23)S1(=O)=O`, for which the Potency result was “inactive”.

Regarding `CC(C)c1cc(C(N)=O)c(NC(=O)c2cccc(COc3ccc(Br)cc3)c2)s1`, the Potency is 10 µM (active).

As for `COc1ccc(/C=N/Nc2ncnc3sc4c(c23)CCCC4)cc1O`, the Potency was 11.2 µM (active).

As for `O=C(COc1ccc(Cl)cc1)N1CCN(S(=O)(=O)c2ccc(Cl)cc2)CC1`, the Potency result is “inactive”.

In the case of `CC(C)CN(C(=O)CSc1ncnc2sccc12)C1CCS(=O)(=O)C1` (stereo unspecified), the Potency result is “inactive”.

Consider `CSCCC(NC(=O)COc1ccccc1)C(=O)N(C)CC(=O)Nc1ccc(C)cc1` (stereo unspecified), for which the Potency result is “inactive”.

For the compound `CCOc1cccc(C(=O)Nc2nnc(-c3cccs3)s2)c1`, the Potency entry was “inactive”.

Turning to `O=C(N/N=C/c1c(Cl)[nH]c2ccccc12)c1sc2ccccc2c1Cl`, the Potency was 10 µM (active).

Take `COc1ccccc1C(=O)OCC(=O)Nc1cccc(S(=O)(=O)NC2=NCCCCC2)c1`: the Potency entry was “inactive”.

`CCOC(=O)C1(CCOc2ccccc2)CCN(Cc2cc(OC)c(O)cc2Cl)CC1`: the Potency was 11.2 µM (active).

For `Cc1sc2ncnc(N3CCC(C(=O)Nc4ccc(F)cc4Cl)CC3)c2c1C`, the Potency was 11.2 µM (active).

For the compound `Cc1ccc(S(=O)(=O)CCC(=O)OCC(=O)N(C)Cc2ccccc2)cc1`, the Potency result was “inactive”.

`Cn1c(=O)[nH]c(=O)c2c1nc(N1CCN(CCO)CC1)n2CCSc1nc2ccccc2s1`: the Potency result was “inactive”.

As for `CC1CCN(c2c(NCc3ccc(C(=O)NCc4ccccc4)cc3)c(=O)c2=O)CC1`, the Potency entry is “inactive”.

On to `CCN(CC)S(=O)(=O)c1ccc(N(C)Cc2ccc(C(F)(F)F)cc2)nc1`, for which the Potency was 14.1 µM (active).

Turning to `O=C(COC(=O)c1cccc(Cl)c1)NC(=O)NCc1ccccc1`, the Potency result was “inactive”.

Regarding `C=CC[C@H](CC(=O)OC(C)(C)C)C(=O)OC[C@H]1CCCN1C(=O)[C@H](CC=C)CC(=O)N(CCO)Cc1ccccc1`, the Potency result is “inactive”.

In the case of `Cc1ccc(N2CC(C(=O)Nc3ccc(S(=O)(=O)N4CCCC4)cc3)CC2=O)cc1C` (stereo unspecified), the Potency result was “inactive”.

As to `Cc1ccc(C(=O)NNC(=O)CSc2nnc3ccccn23)cc1`, the Potency entry is “inactive”.

Consider `Cc1ccc(C)c(-c2nnc(NC(=O)CS(=O)(=O)c3ccccc3)o2)c1`, for which the Potency entry was “inactive”.

Turning to `CC(=O)c1cc(CN2CCC(n3nccc3NC(=O)c3ccccc3Cl)CC2)cs1`, the Potency entry is “inactive”.

Regarding `CC1CCCC(C)N1C(=O)COC(=O)COc1ccccc1C#N` (stereo unspecified), the Potency result was “inactive”.

With `COc1cccc2oc(CCc3ccccc3)cc(=O)c12`, the Potency result is “inactive”.

Regarding `Cc1nc2sc(C(c3ccco3)N3CCOCC3)c(O)n2n1` (stereo unspecified), the Potency entry was “inactive”.

For the compound `CN(O)C(=S)c1ccccc1`, the Potency entry was “inactive”.

As to `CCCCN(C(=O)C(CCSC)N1C(=O)c2ccccc2C1=O)c1c(N)n(CCC)c(=O)[nH]c1=O` (stereo unspecified), the Potency result is “inactive”.

Regarding `CCOC(=O)C1=C(c2ccc(OC)cc2)C(=O)c2ccccc2C1=O`, the Potency was 7.08 µM (active).

Regarding `O=C(Nc1ccccc1-c1nnn(CC(=O)N2CCN(c3ccccc3)CC2)n1)c1cccs1`, the Potency was 12.6 µM (active).

As to `O=C(CNC(=O)c1ccccc1F)OCC(=O)c1c[nH]c2ccccc12`, the Potency entry was “inactive”.

In the case of `O=C(NCCc1ccccc1)C1CCN(S(=O)(=O)c2ccc(Br)s2)CC1`, the Potency entry is “inactive”.

With `CN(C)C(=O)COC(=O)c1cccc(S(=O)(=O)N2CC3(C)CC2CC(C)(C)C3)c1` (stereo unspecified), the Potency result is “inactive”.

With `N#Cc1c(/N=C/N2CCCC2)oc(-c2ccccc2)c1-c1ccccc1`, the Potency was 14.1 µM (active).

For the compound `CCCCNS(=O)(=O)CCNCc1ccccc1OC`, the Potency result was “inactive”.

As to `Clc1ccc(Nc2ccc3ccccc3n2)cc1`, the Potency entry is “inactive”.

Take `CCOc1cc(NC(=O)c2ccco2)c(OCC)cc1NC(=O)COc1ccccc1`: the Potency entry was “inactive”.

As to `CCOc1cc(N2CCOCC2)c(OCC)cc1NC(=O)COC(=O)[C@H](Cc1c[nH]c2ccccc12)NC(C)=O`, the Potency entry is “inactive”.

`Cc1cccc(N2CC(C(=O)Nc3ccccc3N3CCCC3)CC2=O)c1C` (stereo unspecified): the Potency result was “inactive”.

Consider `O=C(CSc1nnnn1-c1ccccc1)NCc1ccco1`, for which the Potency entry is “inactive”.

For the compound `CCCCCCSc1ccc([C@@H]2[C@H]3C(=O)N(CC)C(=O)[C@H]3[C@]3(C(=O)OC)CCCCN23)cc1`, the Potency entry was “inactive”.

On to `COc1ccc(-c2nn(-c3ccccc3)cc2C(=O)Nc2nccs2)cc1OC`, for which the Potency was 2.51 µM (active).

As to `COc1ccc(S(=O)(=O)N2CCCCCC2)cc1C(=O)N(C)Cc1cccc(OC)c1OC`, the Potency entry is “inactive”.

On to `Cc1ccc(C(=O)OCC(=O)N2CC(C)CC(C)C2)cc1S(=O)(=O)N1CCCCC1` (stereo unspecified), for which the Potency result is “inactive”.

Take `CN[C@H](C(=O)NC[C@H]1O[C@@H](n2cnc3c(N)ncnc32)[C@H](O)[C@@H]1O)[C@@H](C)OCc1ccccc1`: the Potency entry was “inactive”.

For `COc1ccc(-c2cc3ncccc3cn2)cc1`, the Potency entry is “inactive”.

Take `COc1ccc2[nH]c(=S)cc(C)c2c1`: the Potency entry is “inactive”.

Regarding `CC(NC(=O)COC(=O)Cn1cc(C(F)(F)F)ccc1=O)c1ccccc1` (stereo unspecified), the Potency entry was “inactive”.

Turning to `O=C(CCCO)N/N=C/c1cc(Br)ccc1O`, the Potency entry was “inactive”.

In the case of `Cc1nnc(NC(=O)C(c2ccccc2)c2ccccc2)s1`, the Potency entry is “inactive”.

Regarding `Cc1cc(C)n2nc(C(=O)OCC(=O)N(CCC#N)c3ccc(F)cc3)nc2n1`, the Potency result was “inactive”.

As for `Cc1cccc(NC(=O)c2cccc(S(=O)(=O)N3CCCC3)c2)n1`, the Potency entry was “inactive”.

As for `COC(=O)[C@@]1(C)[C@H]2C(=O)N(Cc3ccccc3)C(=O)[C@H]2[C@H]2CN=C(SCC3CC3)N21`, the activity change, negative = inhibition is -7.38% [at 8.37 µM] (inactive).
